The structures appear in SMILES notation. Where “and” joins values, the source holds several entries; their conditions need not be identical. Equal entries are not always repeated. Results filed as inconclusive are left out. A structure can be active in one record and inactive in another. Calls of active or inactive are those of the source. How the source made its calls, unless noted: active means hit-call score of the fitted dose curve at least 0.9, where 1 is the maximum; inactive means score below 0.9.

Read-out in experiment [1]: Collagen I, COL1A1 (gene 1277)
Description: BSK_MyoF_CollagenI: BioMAP Diversity Plus: MyoF Assay for Collagen I Biomarker Activity (AID 2284238). The following applies: primary human lung fibroblasts. In outline:
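Human lung fibroblasts were exposed to test chemical for 24 h, then Collagen I was quantified by ELISA. Activity was fitted in the increasing direction against DMSO as the negative control and baseline.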

Read-out in experiment [2]: Collagen III, COL3A1 (gene 1281)
Description: BSK_MyoF_CollagenIII: BioMAP Diversity Plus: MyoF Assay for Collagen III Biomarker Activity (AID 2284239). The following applies: primary human lung fibroblasts. In outline: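 Human lung fibroblasts were dosed with chemicals and, 24 hours later, collagen III was measured by ELISA. Activity was fitted in the positive direction against the DMSO negative-control baseline.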

Experiment [3] can be described thus: CCTE_Mundy_HCI_hNP1_Casp3_7: CCTE's Caspase-Glo 3/7 Assay in human neuroprogenitor cells for Apoptosis, Mundy Lab (AID 2284240). In outline:
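Apoptosis is scored by activated caspase-3/7 luminescence in WA09-derived neural progenitor cells, measured 26.5 h after chemical dosing. Values represent gain of signal relative to DMSO vehicle.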

Experiment [4] is described as follows: CCTE_Mundy_HCI_hNP1_CellTiter: CCTE's Cell Titer-Glo 2 Assay in human neuroprogenitor cells for Viability, Mundy Lab (AID 2284241; active means hit-call score of the fitted dose curve at least 0.9, where 1 is the maximum). In outline:
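Human neural progenitor cells (hNP1, WA09-derived) were plated on poly-L-ornithine/laminin and grown 40 to 44 hours at 37 °C, 5% CO2 before chemical addition. Twenty-four hours later, ATP was measured by CellTiter-Glo luminescence; loss of signal versus DMSO indicates reduced viability.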
For orientation: ATP-based viability assays read luminescence as a measure of living cells.

Read-out in experiment [5]: Interleukin 17F (IL17F), IL17F (gene 112744)
Kind of experiment: BSK_BT_xIL17F: BioMAP Diversity Plus: BT Assay for Interleukin 17F (IL17F) Biomarker Activity (AID 2284243). The following applies: primary human B cells with PBMC. A digest of the protocol: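 B cell/PBMC co-culture (human primary), 24 h compound exposure; sIL-17F by Luminex xMAP; gain-of-signal fit vs DMSO baseline.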

Read-out in experiment [6]: Actin alpha 1 (ACTA1), ACTA1 (gene 58)
Kind of experiment: BSK_MyoF_ACTA1: BioMAP Diversity Plus: MyoF Assay for Actin alpha 1 (ACTA1) Biomarker Activity (AID 2284244). The following applies: primary human lung fibroblasts. In outline:
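Measured by ELISA: alpha-smooth muscle actin in human primary lung fibroblasts 24 h after dosing, with DMSO as baseline and upward signal change as the fitted direction.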

Read-out in experiment [7]: Interleukin 2 (IL2), IL2 (gene 3558)
Description: BSK_BT_xIL2: BioMAP Diversity Plus: BT Assay for Interleukin 2 (IL2) Biomarker Activity (AID 2284245). The following applies: primary human B cells with PBMC. A digest of the protocol: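 Secreted interleukin-2 from human B cell/PBMC co-cultures, measured 24 h post-dosing by Luminex multiplex immunoassay. Upward-direction curve fitting against DMSO baseline.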

Read-out in experiment [8]: Basic fibroblast growth factor (bFGF), FGF2 (gene 2247)
Description: BSK_MyoF_bFGF: BioMAP Diversity Plus: MyoF Assay for Basic fibroblast growth factor (bFGF) Biomarker Activity (AID 2284246). The following applies: primary human lung fibroblasts. A digest of the protocol:
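In this multiplexed cell system, lung fibroblasts (human primary) receive test chemical for 24 h before ELISA detection of bFGF; DMSO defines baseline and the analysis direction is positive.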

Read-out in experiment [9]: Collagen IV, COL4A1 (gene 1282)
Kind of experiment: BSK_MyoF_CollagenIV: BioMAP Diversity Plus: MyoF Assay for Collagen IV Biomarker Activity (AID 2284247). The following applies: primary human lung fibroblasts. In outline: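 Activity is scored as a signal increase over DMSO in an ELISA for Collagen IV, measured on human lung fibroblasts at 24 h after chemical treatment. Cytotoxicity is checked in parallel cultures by sulforhodamine B total-protein staining.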

Read-out in experiment [10]: Monokine induced gamma interferon (MIG), CXCL9 (gene 4283)
Kind of experiment: BSK_KF3CT_MIG: BioMAP Diversity Plus: KF3CT Assay for Monokine induced gamma interferon (MIG) Biomarker Activity (AID 2284248). The following applies: primary human keratinocytes with fibroblasts. A digest of the protocol: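 Human keratinocyte plus foreskin fibroblast primary co-culture dosed with test chemical for 24 h; MIG level measured by ELISA and fitted in the positive direction against DMSO as baseline.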

Read-out in experiment [11]: Vascular cell adhesion molecule 1 (VCAM1), VCAM1 (gene 7412)
Description: BSK_BF4T_VCAM1: BioMAP Diversity Plus: BF4T Assay for Vascular cell adhesion molecule 1 (VCAM1) Biomarker Activity (AID 2284249). The following applies: primary human bronchial epithelial cells with fibroblasts. A digest of the protocol:
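Human bronchial epithelial cell and dermal fibroblast co-culture exposed 24 h. VCAM-1 measured by ELISA; parallel SRB total-protein staining for cytotoxicity. Fitted in positive direction relative to DMSO.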

Read-out in experiment [12]: Collagen I, COL1A1 (gene 1277)
Kind of experiment: BSK_hDFCGF_CollagenI: BioMAP Diversity Plus: hDFCGF Assay for Collagen I Biomarker Activity (AID 2284250). The following applies: primary human foreskin fibroblasts. In outline: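 Cells were primary human foreskin fibroblasts treated for 24 h. Collagen I levels were then determined by ELISA and compared against DMSO controls.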

Read-out in experiment [13]: Interferon-inducible T-cell alpha chemoattractant (ITAC), CXCL11 (gene 6373)
Description: BSK_hDFCGF_ITAC: BioMAP Diversity Plus: hDFCGF Assay for Interferon-inducible T-cell alpha chemoattractant (ITAC) Biomarker Activity (AID 2284251). The following applies: primary human foreskin fibroblasts. In outline: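 Fibroblasts (human foreskin, primary) are treated with chemical, cultured 24 h, then assayed for I-TAC by ELISA. Overt toxicity is checked in parallel cultures by sulforhodamine B staining of total protein at the same time point.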

Read-out in experiment [14]: Plasminogen activator inhibitor-1 (PAI1), SERPINE1 (gene 5054)
Kind of experiment: BSK_KF3CT_PAI1: BioMAP Diversity Plus: KF3CT Assay for Plasminogen activator inhibitor-1 (PAI1) Biomarker Activity (AID 2284252). The following applies: primary human keratinocytes with fibroblasts. A digest of the protocol: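 Signal is PAI-1 detected by ELISA in a human skin-derived keratinocyte/fibroblast co-culture, 24 h after dosing; DMSO served as negative control and baseline.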

Read-out in experiment [15]: Monocyte Chemoattractant Protein-1 (MCP1), CCL2 (gene 6347)
Kind of experiment: BSK_IMphg_MCP1: BioMAP Diversity Plus: IMphg Assay for Monocyte Chemoattractant Protein-1 (MCP1) Biomarker Activity (AID 2284253). The following applies: primary human endothelial cells with macrophages. In outline:
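Human venular endothelial cells co-cultured with macrophages; MCP-1 measured by ELISA 24 hours post-dose and fitted against DMSO. Cytotoxicity monitored by SRB total-protein staining in parallel cultures.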

Read-out in experiment [16]: Interleukin-8 (IL8), CXCL8 (gene 3576)
Kind of experiment: BSK_KF3CT_IL8: BioMAP Diversity Plus: KF3CT Assay for Interleukin-8 (IL8) Biomarker Activity (AID 2284254). The following applies: primary human keratinocytes with fibroblasts. In outline:
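Human primary keratinocyte plus foreskin fibroblast co-culture dosed with test chemicals; IL-8 measured by ELISA 24 h after dosing. Activity fitted in the positive direction relative to DMSO negative control.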

Read-out in experiment [17]: Macrophage Inflammatory Protein-1 Alpha (MIP1a), CCL3 (gene 6348)
Description: BSK_IMphg_MIP1a: BioMAP Diversity Plus: IMphg Assay for Macrophage Inflammatory Protein-1 Alpha (MIP1a) Biomarker Activity (AID 2284255). The following applies: primary human endothelial cells with macrophages. In outline:
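Co-culture of human venular endothelial cells and macrophages exposed to compounds for 24 h; MIP-1a measured by ELISA relative to DMSO. Cytotoxicity assessed in parallel cultures by sulforhodamine B total-protein staining at 560 nm.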

Experiment [18] is described as follows: CCTE_Mundy_HCI_Cortical_NOG_NeuronCount: CCTE's Neurite Outgrowth Assay in rat cortical cells for Neuron Count, Mundy Lab (AID 2284236; active means hit-call score of the fitted dose curve at least 0.9, where 1 is the maximum;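 further: neurons counted by imaging betaIII-tubulin and Hoechst stained cortical cells; cells exposed to compound for about 48 hours before fixation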). In outline: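 Read-out: neuron number by high-content imaging of betaIII-tubulin (Alexa Fluor-488) and Hoechst-labelled rat primary cortical cells.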
The nature of experiment [19]: CCTE_Mundy_HCI_Cortical_NOG_BPCount: CCTE's Neurite Outgrowth Assay in rat cortical cells for Branch Point Count, Mundy Lab (AID 2284237).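 On AC50: branch points counted about two days after chemical exposure.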 A digest of the protocol:
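Measured 50.33 h after dosing, this morphology endpoint uses rat primary cortical cultures labelled for betaIII-tubulin. Branch points are quantified by high-content imaging, with DMSO as negative control and baseline.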

Experiment [20] in a line: CCTE_Mundy_HCI_Cortical_Synap_Neur_Matur_NeuronCount: CCTE's Synaptogenesis and Neurite Maturation Assay in rat cortical cells for Neuron Count, Mundy Lab (AID 2284242; active means hit-call score of the fitted dose curve at least 0.9, where 1 is the maximum;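 on AC50: neuron number from Hoechst nuclei and MAP2 staining by high-content imaging; hits reduce neuron count versus DMSO baseline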). In outline: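 Imaging-based neuron count in rat cortical cultures after chemical exposure from DIV 7 to DIV 12, with AraC added at DIV 5. Activity is fitted relative to DMSO.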

As usually defined, the AC50 is the midpoint of the concentration-response curve, whichever way the signal moves. With `FC(F)(F)C(F)(F)C(F)(F)C(F)(F)C(F)(F)C(F)(F)I`, the AC50 in [1] is 33.1 µM (active) and 39.4 µM (active); in [2], 30 µM (active); in [6], 17.8 µM (active) and 30 µM (active); in experiment [9], 51.3 µM (active) and 47.7 µM (active); in [13] it was 47.4 µM (active). Further, the compound was called inactive in [3], in [4], in [5], in experiment [7], in [8] and in experiment [10]. The result in experiment [11], in experiment [12], in experiment [13], in experiment [14], in [15] and in experiment [16] was inactive. Also, the outcome in experiment [17] was inactive.

On to `Nc1ccn([C@@H]2O[C@H](CO)[C@@H](O)[C@@H]2O)c(=O)n1`, for which the AC50 in experiment [18] is 1.58 µM (active) and 2.33 µM (active); in experiment [19], 11.9 µM (active) and 3 µM (active); in experiment [3], 29 nM (active) and 290 nM (active); in [20], 4.39 µM (active) and 3.57 µM (active). For the same compound, the compound was classed as inactive in [4].

Regarding `FC(F)(F)COC(OCC(F)(F)F)OCC(F)(F)F`, the outcome in experiment [1], in experiment [2], in experiment [5], in experiment [6], in [7] and in experiment [8] was inactive. For the same compound, the result in [9], in experiment [10], in [11], in [12], in [13] and in experiment [14] was inactive. Further, the result in experiment [15], in [16] and in experiment [17] was inactive.

As to `c1ccc2cc3ccccc3cc2c1`, the result in [18], in experiment [19], in [3] and in experiment [4] was inactive.

`O=C(Cl)C(F)(F)C(F)(F)C(F)(F)C(=O)Cl`: the outcome in experiment [1], in experiment [2], in experiment [3], in experiment [4], in [5] and in experiment [6] was inactive. Further, the result in experiment [7], in experiment [8], in experiment [9], in experiment [10], in [11] and in experiment [12] was inactive. For the same compound, the result in experiment [13], in experiment [14], in experiment [15], in experiment [16] and in experiment [17] was inactive.

For the compound `OC(Cn1cncn1)(Cn1cncn1)c1ccc(F)cc1F`, the compound was classed as inactive in experiment [19], in [3] and in [4].

For `CCCC(CCC)C(=O)O`, the compound was called inactive in [19], in experiment [4] and in experiment [20]. In addition, in [3], the AC50 is 1.5 mM (active).

Regarding `NCC(F)(F)C(F)(F)C(F)(F)C(F)(F)F`, the outcome in [1], in [2], in [5], in experiment [6], in experiment [7] and in experiment [8] was inactive. Further, the outcome in experiment [9], in experiment [10], in experiment [11], in experiment [12], in experiment [13] and in [14] was inactive. Moreover, the result in [15], in experiment [16] and in [17] was inactive.

Regarding `NNC(=O)c1ccncc1`, the compound was classed as inactive in experiment [19], in [3], in experiment [4] and in [20].

As to `NC(=O)N1c2ccccc2C=Cc2ccccc21`, the result in experiment [18], in experiment [19], in [3] and in experiment [4] was inactive.

Regarding `OCCC(F)(F)C(F)(F)C(F)(F)C(F)(F)F`, the outcome in experiment [1], in experiment [2], in [5], in [6], in experiment [7] and in [8] was inactive. Besides, the result in experiment [9], in experiment [10], in experiment [11], in experiment [12], in [13] and in [14] was inactive. The result in experiment [15], in experiment [16] and in experiment [17] was inactive.

For the compound `Cn1cc[nH]c1=S`, the compound was called inactive in [18], in [19], in [3] and in [4].

Consider `Cc1cccc(O)c1C`, for which the outcome in [1], in [2], in [5], in [6], in experiment [7] and in [8] was inactive. In [9], the result was inactive.

Values taken from PubChem BioAssay (EPA / NIEHS).
